Assay results reported in the supplement of paper PMC5499739.
Over roughly 16,000 sequences, “Z-score” has its median near -0.37; the highest 2% begin near 3.1. The list comes from a sample in which the highest values are over-represented; it also holds similar and randomly drawn sequences.

Tested on: RBM10 RRM1-ZnF-RRM2 (GST-tagged construct)
Test: RNAcompete 7-mer binding Z-score; higher = stronger binding preference
Procedure: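 RNAcompete: 20 pmol GST-tagged RBM10 RNA-binding constructs were incubated with a designed RNA pool of about 241,000 sequences up to 41 nt (1.5 nmol) on glutathione beads for 30 min at 4 °C and washed. Bound RNAs were identified by microarray hybridisation. Each RNA 7-mer is scored by a one-sided Z-score of its enrichment, computed over probes that contain the 7-mer within longer pool sequences.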

Sequence	RNAcompete 7-mer binding Z-score
GGAGGGG	4.18
AUAGGGA	2.9
CAGGAAA	1.26
UGAGGGG	3.5
AAGGGUA	4.27
CUGCCAG	-0.606
AAGGAAU	2.34
GGAAUGU	1.58
GAUAUAG	0.734
CGUUCUC	-0.763
CGGGGUU	2.23
GGGGUGU	3.53
GGGGGAA	2.61
AUGUAGA	0.243
GACGGGG	2.79
CCUCGGC	-0.701
GCAGGGA	2.94
CAUGGCC	-0.344
GAGGUGC	1.65
CCGGGGU	1.71
CAUAGGA	0.756
UCGGAUG	0.512
CGAAGUU	-0.235

Sequence	RNAcompete 7-mer binding Z-score
UAUGAGG	1.54
GUGGGCG	3.37
UCUAGCA	-0.712
GGGGUUG	3.23
GCACUAG	-0.0161
AAGGGAG	4.04
UGGAUGC	0.778
GGAGGUU	2.23
CGGCGGG	1.97
ACGGGGA	2.84
CAUUCUA	-0.821
UCACAAU	-0.511
GGAAGGA	4.61
AUGGGAU	3.25
GGGACCA	1.9
CUAUGGG	1.08
CGAUUAA	-0.493
UGGGCGG	3.38
AGGAGUG	2.8
UAGGAGA	1.78
CAAAGGU	1.62
UGGGUGA	3.5
UUGGUGA	1.39

Sequence	RNAcompete 7-mer binding Z-score
CAUGGAA	1.36
ACGGGUU	2.32
AAAGGGG	4.22
UCCCCCU	-0.566
GGGAGUG	3.84
AAUUGUG	-0.00512
AGUAUUG	0.024
UGGGCGC	0.989
CACAAUU	-0.577
GUGGGAA	3.49
UAGUGGA	1.52
GAGGUAA	2.53
CUUCCUU	-0.759
GCGGCUA	0.21
GGGGAAG	3.91
AGGCCCG	-0.759
AUGGGCA	2.7
UAGGGCA	2.23
CGCACGG	-0.0124
UGCACAU	-0.362
CGGUGGG	3.18
GUCGCUG	0.0495
CACAGGG	2.49

Sequence	RNAcompete 7-mer binding Z-score
GGGUAAC	2.47
AUAAGAA	0.177
AAGGGUC	2.01
UGCUUGC	-0.73
UCGGGUU	0.916
GUUCUCU	-0.788
AACCACA	-0.275
CUUACAA	-0.785
AGGGUGU	3.03
AAAUGUA	0.0859
UAGGGUU	3.14
GCGAGGG	3.86
GAUCGUU	-0.464
CGCAAGG	0.341
ACGGAGG	2.57
CGGGUAG	2.23
UUCGUCG	-0.3
CAAAUAG	-0.144
UGGCGGG	3.19
GAGCGGG	3.33
AGGGGCA	2.36
GAUAUGC	-0.078
CAAGGGU	2.85

Sequence	RNAcompete 7-mer binding Z-score
AGGAUAG	2.21
GAAGGUA	4.04
CGUUGGA	0.548
UCUGUCC	-0.81
GUGACGA	0.68
GAGGGAA	3.6
UUUGAUC	-0.719
AGGUAGA	2.42
AAAGGUC	1.46
CUGUGGG	1.63
GUGGUAU	1.08
CCACGAA	-0.544
GGUGGUU	2.03
GGCAUGC	0.228
ACGGGAA	2.76
GGAUUGU	0.822
CCGUCCA	-0.704
CCACGCA	-0.664
CGAGGGU	3.55
AACGGAA	1.91
AUAAGGA	2.16
AUCAGCA	-0.395
GUAGGGG	4.66

Sequence	RNAcompete 7-mer binding Z-score
UAAUGGG	2.89
AAACUUU	-0.752
CUCGCGU	-0.635
ACGCAAC	-0.479
ACCGUAG	-0.147
AGAAGAG	1.61
UGGGAAG	3.99
GAAGGAA	4.54
GAGGGGA	3.29
AAGGAUG	3.89
AGAAGGU	3.67
UAGGGCU	1.3
UGGGAGA	2.56
GGGUCUG	0.993
AGGGUUU	2.4
GGCAAAG	1.95
GGUUUGU	0.811
AUCACCU	-0.876
AGGGACU	1.09
GAAGGGC	3.32
CGAAGGG	2.68
CGGAAAG	1.91
ACGCUUU	-0.865

Sequence	RNAcompete 7-mer binding Z-score
AAGGGAA	4.17
AUAAGGG	3.85
CUGGGUA	1.78
CGAAUGG	1.4
GCUUCCG	-0.799
UGAGGCU	0.315
UGAAGGG	3.56
GGAGUGA	2.63
GGUUGGC	2.03
CACGUGC	-0.428
CAUGUGU	-0.151
AGUUCAA	-0.311
AGGUAGG	3.72
GAUUCCA	-0.519
UCGGGAG	1.18
AGGGUUA	3.86
CGGUAAA	0.352
CAGGGGA	2.8
GGGGUGA	3.52
CCAGCUA	-0.719
GGGCAGG	3.39
AAGUGGG	3.5
CAAUGGA	1.4

Sequence	RNAcompete 7-mer binding Z-score
AAGGUGA	3.62
AGGGAUC	1.32
ACCAGGC	-0.136
AUAAGCU	-0.391
AGUGGUG	2.24
UAGAGGG	3.16
CGGUUGA	0.876
GCAAGUG	0.709
CACGGGA	1.66
UGCAGGG	2.53
AAGUCUU	-0.697
AGGGUAC	2.7
CACCAUC	-0.734
AGGAAGU	1.21
AUCUACU	-0.806
UUGAGGC	0.341
ACCCAGC	-0.785
AGGGGUU	2.42
UGUGGUG	1.57
AGUUCCU	-0.77
UAAGGAA	1.66
UUUGUCC	-0.85
CGGUAGU	0.37
